The source made the active and inactive calls.
Columns and labels:
[1] = test system: Plasmodium falciparum Sir2 (PF13_0152, Sir2A); assay: pfSir2 binders on small-molecule microarrays, primary screen, biochemical, small-molecule microarray, 635 nm fluorescence (AID 1098); conditions: small-molecule microarray binding, fluorescence 635 nm; higher = more signal;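 also: score merges spot fluorescence intensity with its signal-to-noise ratio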
[2] = small-molecule microarray binders of probe aDKK1, primary screen, biochemical, biotinylated probe, 635/667 nm fluorescence (AID 1099); conditions: higher = more signal;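 also: score merges 667nm spot fluorescence with signal to noise across triplicate slides; reference of the scale not given here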
[3] = small-molecule microarray binders of probe aCHRDL2, primary screen, biochemical, biotinylated probe, 635/667 nm fluorescence (AID 1100); conditions: higher = more signal
[4] = splicing luciferase reporter signal modulators, primary screen, spliceosome inhibition project, cell-based, HEK293, splice +/- reporter (AID 1101); conditions: luminescence, 24 h, higher = more signal, called active from +8 up or from −8 down;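 also: HEK293 cells carrying a splicing-competent luciferase reporter gene; test concentration not given here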
[5] = molecular target: Fibroblast growth factor 10 (Homo sapiens) (UniProt O15520); assay: FGF10 binders on small-molecule microarrays, primary screen, biochemical, small-molecule microarray, 635 nm fluorescence (AID 1102); conditions: FGF10 binding, fluorescence 635 nm, higher = more signal
[6] = test system: glycogen synthase kinase-3 (GSK3A per assay name; protocol says GSK3B); assay: GSK3 binders on small-molecule microarrays, primary screen, biochemical, small-molecule microarray, 635 nm fluorescence, GSK3A (AID 1103); conditions: small-molecule microarray binding, fluorescence 635 nm; higher = more signal; also: the record names both GSK3A and GSK3B
[7] = molecular target: Epidermal growth factor receptor (Homo sapiens) (UniProt P00533); assay: EGFR binders on small-molecule microarrays, primary screen, biochemical, small-molecule microarray, 635 nm fluorescence (AID 1104); conditions: EGFR binding, higher = more signal;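 also: score merges 667 nm emission intensity with spot signal to noise over triplicate slides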
[8] = molecular target: Follistatin-related protein 3 (Homo sapiens) (UniProt O95633); assay: FSTL3 binders on small-molecule microarrays, primary screen, biochemical, small-molecule microarray, 635 nm fluorescence (AID 1105); conditions: FSTL3 binding, higher = more signal;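 also: score merges emission near 667 nm and signal to noise per printed spot across three slides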
[9] = molecular target: Dickkopf-related protein 1 (Homo sapiens) (UniProt O94907); assay: DKK1 binders on small-molecule microarrays, primary screen, biochemical, small-molecule microarray, 635 nm fluorescence scan (AID 1106); conditions: DKK1 binding, higher = more signal;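 also: score merges emission near 667 nm with signal to noise over three replicate slides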
[10] = test system: Inhibin beta A chain (activin A); assay: INHBA (activin A) binders on microarrays, primary screen, biochemical, small-molecule microarray, 635 nm fluorescence scan (AID 1107); conditions: small-molecule microarray binding, higher = more signal;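 also: mouse activin A protein probed at 4.33 µg/mL on printed slides; score merges bound-protein fluorescence near 667 nm with spot signal-to-noise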

Sequence of Follistatin-related protein 3 (Homo sapiens) (O95633 whole entry, looked up): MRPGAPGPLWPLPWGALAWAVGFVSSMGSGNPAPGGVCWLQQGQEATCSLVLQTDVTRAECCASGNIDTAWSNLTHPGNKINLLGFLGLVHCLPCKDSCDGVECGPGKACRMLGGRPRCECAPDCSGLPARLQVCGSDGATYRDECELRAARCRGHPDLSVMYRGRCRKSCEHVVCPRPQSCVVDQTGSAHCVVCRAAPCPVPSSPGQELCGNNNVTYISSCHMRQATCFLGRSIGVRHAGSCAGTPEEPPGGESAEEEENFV
Sequence of Fibroblast growth factor 10 (Homo sapiens) (O15520 whole entry, looked up): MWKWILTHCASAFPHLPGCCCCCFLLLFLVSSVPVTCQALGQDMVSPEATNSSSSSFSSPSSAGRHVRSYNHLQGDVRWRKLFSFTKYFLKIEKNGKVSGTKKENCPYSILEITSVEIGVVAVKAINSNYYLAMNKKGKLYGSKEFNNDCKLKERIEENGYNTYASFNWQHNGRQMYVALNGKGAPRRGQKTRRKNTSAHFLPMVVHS
Sequence of Dickkopf-related protein 1 (Homo sapiens) (O94907 whole entry, looked up): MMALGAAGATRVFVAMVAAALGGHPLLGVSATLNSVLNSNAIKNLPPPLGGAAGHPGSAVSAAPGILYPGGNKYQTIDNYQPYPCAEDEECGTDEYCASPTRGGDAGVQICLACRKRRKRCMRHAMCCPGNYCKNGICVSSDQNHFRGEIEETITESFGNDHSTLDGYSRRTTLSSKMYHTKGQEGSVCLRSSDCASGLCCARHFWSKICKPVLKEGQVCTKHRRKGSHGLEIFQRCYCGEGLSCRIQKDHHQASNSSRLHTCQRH
Sequence of Epidermal growth factor receptor (Homo sapiens) (P00533 whole entry, looked up): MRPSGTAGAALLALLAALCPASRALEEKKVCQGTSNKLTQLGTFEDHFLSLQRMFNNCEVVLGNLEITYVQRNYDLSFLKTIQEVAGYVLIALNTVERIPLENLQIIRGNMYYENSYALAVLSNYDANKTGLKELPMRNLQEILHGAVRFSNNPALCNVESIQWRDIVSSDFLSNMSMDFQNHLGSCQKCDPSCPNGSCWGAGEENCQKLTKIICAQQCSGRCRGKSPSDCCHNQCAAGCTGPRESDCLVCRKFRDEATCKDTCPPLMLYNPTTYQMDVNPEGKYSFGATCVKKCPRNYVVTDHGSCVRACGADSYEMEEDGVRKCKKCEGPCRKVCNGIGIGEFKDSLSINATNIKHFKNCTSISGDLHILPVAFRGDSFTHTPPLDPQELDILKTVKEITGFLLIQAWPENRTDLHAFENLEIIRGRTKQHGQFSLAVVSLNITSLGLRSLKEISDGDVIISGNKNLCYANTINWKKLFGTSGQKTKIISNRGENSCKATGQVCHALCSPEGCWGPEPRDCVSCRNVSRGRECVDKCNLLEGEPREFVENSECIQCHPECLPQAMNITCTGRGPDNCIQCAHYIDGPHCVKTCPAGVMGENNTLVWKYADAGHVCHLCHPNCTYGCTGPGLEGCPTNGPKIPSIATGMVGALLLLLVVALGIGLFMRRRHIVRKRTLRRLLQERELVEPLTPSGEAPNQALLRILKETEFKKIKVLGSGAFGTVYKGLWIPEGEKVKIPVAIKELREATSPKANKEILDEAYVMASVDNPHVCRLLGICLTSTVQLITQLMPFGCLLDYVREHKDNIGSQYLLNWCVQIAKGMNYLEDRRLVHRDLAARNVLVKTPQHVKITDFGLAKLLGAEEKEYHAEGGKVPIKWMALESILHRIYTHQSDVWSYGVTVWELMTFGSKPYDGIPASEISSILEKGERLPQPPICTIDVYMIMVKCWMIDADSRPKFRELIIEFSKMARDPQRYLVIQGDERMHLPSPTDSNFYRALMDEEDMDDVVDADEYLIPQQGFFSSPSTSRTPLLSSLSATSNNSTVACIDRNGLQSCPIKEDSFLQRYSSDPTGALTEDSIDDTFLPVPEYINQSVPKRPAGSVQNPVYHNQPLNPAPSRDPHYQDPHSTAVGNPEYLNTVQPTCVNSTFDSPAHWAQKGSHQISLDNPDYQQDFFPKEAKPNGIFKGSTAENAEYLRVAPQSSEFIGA

Row | SMILES | composite z-score [1] | composite z-score [2] | composite z-score [3] | z-score [4] | composite z-score [5] | composite z-score [6] | composite z-score [7] | composite z-score [8] | composite z-score [9] | composite z-score [10]
1 | O=C1OCC=C[C@H]2OC34C=CCN(Cn5nnc6ccccc65)C(=O)[C@H]3N(CCCO)C(=O)[C@@H]4[C@@H]12 (stereo not given in full) | -0.0241 | -0.0481 | 0.368 | -1.26 (inactive) | -0.21 | -1.08 | -0.577 | -1.39 | -0.448 | 0.839
2 | CC(C)N1C(=O)c2ccccc2[C@@H](C(=O)NC2CC2)[C@@H]1c1ccc(CO)cc1 | 0.869 | -0.18 | -0.194 | 0.381 (inactive) | -0.114 | 0.621 | -0.0202 | 0.552 | 0.37 | 1.13
3 | C=CCOC(=O)[C@H]1[C@@H]2C(=O)O[C@@H](c3ccccc3)[C@@H](c3ccccc3)N2[C@@H](c2ccc(OCCOC(=O)[C@@H]3C[C@@H]4C(=O)N[C@@H](CCCCNC(C)=O)C(=O)N4[C@@H]3c3ccc(O)cc3)cc2)[C@]12C(=O)Nc1ccc(I)cc12 | 0.95 | 0.0153 | 0.127 | -0.151 (inactive) | 1.33 | 1.27 | 1.08 | 1.3 | 0.789 | 0.732
4 | C=CCC(OC(C)=O)[C@@H]1[C@@H](N(Cc2cccc3ccccc23)C(=O)Cc2ccc(F)cc2)c2cc(OCCCO)ccc2N1C(=O)c1ccc2ccccc2n1 (stereo not given in full) | 0.12 | 0.195 | 0.429 | 0.866 (inactive) | -0.0905 | -0.329 | -0.06 | -0.159 | -0.305 | 1.36
5 | O=C1C=C(c2ccccc2)C(=O)c2ccc([C@H]3Oc4ccccc4S(=O)(=O)N4CCC[C@@H]34)cc21 | -0.186 | -0.39 | -0.6 | 0.781 (inactive) | -0.101 | -0.191 | 0.496 | -0.266 | 0.714 | 1.04
6 | CCCCCCc1nc(C2CC2)cc2c1[Si](C(C)C)(C(C)C)OC2 | -0.552 | -0.226 | -0.144 | -1.71 (inactive) | -0.729 | -0.461 | -0.375 | -0.762 | -0.356 | 0.819
7 | COc1ccc(-c2nc(-c3ccccc3)c3c(c2C)CO[Si]3(C(C)C)C(C)C)cn1 | -0.18 | -0.0958 | -0.505 | 0.0313 (inactive) | 0.984 | 0.729 | -0.0277 | 0.446 | 0.125 | 0.468
8 | CC(CO)N1C(=O)[C@@H]2[C@H]3C(=O)OCC=C[C@H]3OC23C=CCN(CCN2CCOCC2)C(=O)[C@@H]13 (stereo not given in full) | 1.12 | -0.373 | -0.646 | 0.497 (inactive) | -0.199 | 0.248 | -0.101 | 0.152 | 0.439 | 0.777
9 | CO[C@]12C=C(Br)[C@@H](C[C@@H]1c1cccc(C)c1)[C@@]1(CO1)C2=O | 1.53 | -0.306 | -0.284 | -0.258 (inactive) | 0.0635 | -0.207 | -0.14 | 0.261 | 0.0254 | 0.521
10 | Cc1ccccc1C(O)C1C=CC2C(=O)N(C)C(=O)C2N1N(c1ccccc1)c1ccccc1 (stereo not given) | -0.167 | 0.858 | 0.11 | 0.595 (inactive) | 0.362 | -0.401 | 0.304 | 0.0459 | 0.119 | 1.33
11 | C=C[C@@H](COC(C)=O)N(C(=O)OC(C)(C)C)S(=O)(=O)c1ccc(Br)cc1 | 0.732 | 0.311 | -0.152 | 0.446 (inactive) | 1.18 | 1.23 | 0.837 | 1.45 | 2.14 | 0.824
12 | CC(C)N1C(=O)C[C@@](C(=O)NCCCN(C)C)(c2ccc([N+](=O)[O-])cc2)[C@H]1c1ccc(CO)cc1 | -0.133 | -0.253 | 0.692 | 0.313 (inactive) | -0.532 | -0.777 | -0.496 | -0.309 | -0.197 | 0.698
13 | COc1ccc(NC(=O)O[C@H]2[C@H](OC(=O)Nc3ccccc3)[C@@H](OC(=O)Nc3ccccc3)[C@@H](OC)O[C@@H]2CO)cc1 | 1.55 | 0.25 | 0.39 | -1.67 (inactive) | 1.5 | 1.31 | 0.0729 | 0.83 | 0.396 | 0.385
14 | O=C(CS)NCCCCCNC(=O)[C@@H]1C[C@@H]2C(=O)N3CCC[C@H]3C(=O)N2[C@@H]1c1cccc(OCCO)c1 | 1.47 | -0.137 | 0.468 | 0.501 (inactive) | 0.453 | 0.649 | 0.196 | -0.596 | 0.292 | -0.525

Reference: PubChem BioAssay
